The nature of test [1]: qHTS drug screen for cell cycle checkpoint inhibitors in PARPi-resistant BRCA-mutant ovarian cancer cell lines. (AID 1963452). As to conditions: PEO1/OlaR viability, CellTiter-Glo luminescence, 96 h; for Z-AUC: stronger effect = lower value. In short, it runs like this:
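PEO1, PEO4 and PEO1/OlaR ovarian cancer cells, 600 per well, exposed 96 h at 37C to a dilution series. Viability read by CellTiter-Glo luminescence, normalized to DMSO and empty wells; activity summarized as Z-AUC.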
Background: Quantitative high-throughput screening tests each substance at several concentrations.

A short description of test [2]: qHTS for identification of novel therapeutic agents for treatment of microphthalmiaassociated transcription factor (MiT) renal cell carcinoma (RCC) (AID 1963991). As to conditions: CellTiter-Glo, 48 h; for Potency: active = Z-AUC below -0.8 in all three lines; for z-score: stronger effect = lower value. In short, it runs like this: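 Three TFE3-fusion RCC lines (UOK109, UOK124, UOK145), 500 cells/well in complete medium, were treated with MIPE 4.0 compounds for 48 hours at 37 C. Viability was by CellTiter-Glo luminescence, normalized to DMSO (100%) and empty wells (0%); curves fitted over 11 concentrations.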

The mark [3] stands for this setting: measured here: PEO1 parental Z-AUC.
The mark [4] stands for this setting: TFE3-RCC UOK109 viability, measured here: UOK109 Z-AUC.
Where [5] appears, read: TFE3-RCC viability, measured here: UOK124 Z-AUC.
The mark [6] stands for this setting: TFE3-RCC viability, measured here: UOK145 Z-AUC.

“And” between values parts separate entries of the source, which are not always exact repeats. Equal values may be shown once. Results filed as inconclusive are left out. The source made the active and inactive calls. The call rests on the fitted dose curve.
Potency means the concentration at half of the fitted maximal effect.

For the molecule `CC(C)(O)c1cc2nc(-c3cnc(N)nc3)nc(N3CCOCC3)c2s1`, the Z-AUC was -1.37 (inactive) in test [1], -1.91 in test [1] (setting [3]) and -1.8 in test [1] (measured here: PEO4 Z-AUC). Besides, in test [2] (TFE3-RCC UOK109 viability), the Potency was 33.2 nM (active). Also, the z-score in test [2] (setting [4]) is -2.49; in test [2] (setting [5]), -0.824; in test [2] (setting [6]), -2.51.

`CS(=O)(=O)N1CCN(Cc2cc3nc(-c4cccc5[nH]ncc45)nc(N4CCOCC4)c3s2)CC1`: the Z-AUC in test [1] was 0.0585 (inactive); in test [1] (setting [3]), 0.321; in test [1] (measured here: PEO4 Z-AUC), 0.781. Further, the Potency in test [2] (TFE3-RCC UOK109 viability) is 105 nM (active). For the same molecule, the z-score in test [2] (setting [4]) is -1.55; in test [2] (setting [5]), -1.58; in test [2] (setting [6]) it was -1.5.

As for `C[C@@H](Oc1cc(-n2cnc3ccc(CN4CCN(C)CC4)cc32)sc1C(N)=O)c1ccccc1C(F)(F)F`, the Z-AUC in test [1] was -0.926 (inactive); in test [1] (setting [3]) it was -1.54; in test [1] (measured here: PEO4 Z-AUC), -1.51. Also, the Potency in test [2] (TFE3-RCC UOK109 viability) was 6620 nM (active). Besides, the z-score in test [2] (setting [4]) was -0.886; in test [2] (setting [5]), -1.58; in test [2] (setting [6]), -1.64.

Turning to `Cc1c(NC(=O)OC[C@@H]2COCCN2)cn2ncnc(Nc3ccc4c(cnn4Cc4cccc(F)c4)c3)c12`, the Z-AUC is -1.36 (inactive) and 1.21 (inactive) in test [1]; -0.48 and 1.05 in test [1] (setting [3]); -1.04 and 1.11 in test [1] (measured here: PEO4 Z-AUC). Moreover, the Potency in test [2] (TFE3-RCC UOK109 viability) was 118 nM (active). Besides, the values for the z-score in test [2] (setting [4]), in test [2] (setting [5]) and in test [2] (setting [6]) were -1.82, -1.81 and -2.05, respectively.

In the case of `O=C(NCCS(=O)(=O)c1ccc(C(F)(F)F)cn1)c1ccc(Cl)cc1`, the Z-AUC was 0.591 (inactive) in test [1], 0.415 in test [1] (setting [3]) and 0.479 in test [1] (measured here: PEO4 Z-AUC). Besides, the z-score is -0.45 in test [2] (setting [4]), 0.348 in test [2] (setting [5]) and 0.45 in test [2] (setting [6]).

Turning to `C[C@@]12O[C@@H](C[C@]1(O)CO)n1c3ccccc3c3c4c(c5c6ccccc6n2c5c31)CNC4=O`, the figures for the Z-AUC in test [1], in test [1] (setting [3]) and in test [1] (measured here: PEO4 Z-AUC) were -1.24 (inactive), -0.538 and -0.928, respectively. The Potency in test [2] (TFE3-RCC UOK109 viability) is 5260 nM (active). Moreover, the results for the z-score in test [2] (setting [4]), in test [2] (setting [5]) and in test [2] (setting [6]) were -1.64, -0.853 and -1.26, respectively.

Consider `CCCn1c(=O)c2[nH]c(-c3cnn(Cc4cccc(C(F)(F)F)c4)c3)nc2n(CC)c1=O`, for which the Z-AUC was 1.35 (inactive) in test [1], 1.45 in test [1] (setting [3]) and 1.33 in test [1] (measured here: PEO4 Z-AUC). Further, the z-score was determined as 0.85 in test [2] (setting [4]), 0.351 in test [2] (setting [5]) and 0.744 in test [2] (setting [6]).

Turning to `Nc1cc(C(F)(F)F)c(-c2cc(N3CCOCC3)nc(N3CCOCC3)n2)cn1`, the Z-AUC in test [1] was -2.03 (inactive); in test [1] (setting [3]), -1.2; in test [1] (measured here: PEO4 Z-AUC), -0.609. For the same molecule, in test [2] (TFE3-RCC UOK109 viability), the Potency is 662 nM (active). Also, the z-score in test [2] (setting [4]) is -0.856; in test [2] (setting [5]) it was -0.844; in test [2] (setting [6]) it was -1.62.

Take `NC(=O)Nc1cc(-c2cccc(F)c2)sc1C(=O)N[C@H]1CCCNC1`: the Potency in test [1] was 110 nM (active); in test [2] (TFE3-RCC UOK109 viability), 935 nM (active). Further, the Z-AUC in test [1] (setting [3]) was -1.9; in test [1] (measured here: PEO4 Z-AUC), -1.5. Further, the z-score in test [2] (setting [4]) is -1.42; in test [2] (setting [5]), -1.69; in test [2] (setting [6]), -1.85.

Turning to `C[C@]12CC[C@H](O)CC1=CCC1C2CC[C@]2(C)C(n3cnc4ccccc43)=CCC12` (stereo partly specified), the Z-AUC was 0.586 (inactive) in test [1], 1.13 in test [1] (setting [3]) and 0.642 in test [1] (measured here: PEO4 Z-AUC). In addition, the z-score in test [2] (setting [4]) was 0.298; in test [2] (setting [5]) it was 0.603; in test [2] (setting [6]), -0.0216.

As to `O=C(Nc1ncc(-c2cc(C(F)F)nn2-c2c(Cl)cccc2Cl)s1)C1CC1`, the Z-AUC in test [1] is -1.34 (inactive); in test [1] (setting [3]), -1.49; in test [1] (measured here: PEO4 Z-AUC), -1.31. Moreover, the Potency in test [2] (TFE3-RCC UOK109 viability) was 935 nM (active). Also, the values for the z-score in test [2] (setting [4]), in test [2] (setting [5]) and in test [2] (setting [6]) were -1.06, -1.43 and -1.27, respectively.

For `CCn1nnc2c(N3CCOCC3)nc(-c3ccc(NC(=O)Nc4ccc(C(=O)N5CCN(C)CC5)cc4)cc3)nc21`, the Z-AUC in test [1] was -0.869 (inactive); in test [1] (setting [3]), -1.58; in test [1] (measured here: PEO4 Z-AUC), -1.65. In addition, the Potency in test [2] (TFE3-RCC UOK109 viability) was 526 nM (active). The z-score in test [2] (setting [4]) is -1.28; in test [2] (setting [5]) it was -1.68; in test [2] (setting [6]), -1.94.

Turning to `CCN1CCN(CC(=O)Nc2ccc(-c3cccc4c(=O)cc(N5CCOCC5)oc34)c3sc4ccccc4c23)CC1`, the Z-AUC in test [1] is -1.21 (inactive); in test [1] (setting [3]), -0.89; in test [1] (measured here: PEO4 Z-AUC) it was -0.929. For the same molecule, the Potency in test [2] (TFE3-RCC UOK109 viability) was 2640 nM (active). Besides, the values for the z-score in test [2] (setting [4]), in test [2] (setting [5]) and in test [2] (setting [6]) were -2, -1.8 and -2.12, respectively.

Turning to `Cc1c(CN2CCN(S(C)(=O)=O)CC2)sc2c(N3CCOCC3)nc(-c3cnc(N)nc3)nc12`, the values for the Z-AUC in test [1], in test [1] (setting [3]) and in test [1] (measured here: PEO4 Z-AUC) were 0.0284 (inactive), 0.564 and 0.402, respectively. Moreover, in test [2] (TFE3-RCC UOK109 viability), the Potency was 83.3 nM (active). For the same molecule, the z-score was -2.2 in test [2] (setting [4]), -2.43 in test [2] (setting [5]) and -2.46 in test [2] (setting [6]).

On to `O=C(O)Cn1nnc(-c2cc(N3CCC(Oc4cc(F)ccc4Br)CC3)no2)n1`, for which the Z-AUC in test [1] is -0.81 (inactive); in test [1] (setting [3]), -0.799; in test [1] (measured here: PEO4 Z-AUC) it was -1.41. Moreover, the z-score in test [2] (setting [4]) was determined as 0.654; in test [2] (setting [5]) it was 0.371; in test [2] (setting [6]) it was 1.36.

As to `COc1ccc(CC2c3cc(OC)c(OC)cc3CC[N+]2(C)CCC(=O)OCCCCCOC(=O)CC[N+]2(C)CCc3cc(OC)c(OC)cc3C2Cc2ccc(OC)c(OC)c2)cc1OC` (stereo unspecified), the Z-AUC is 0.349 (inactive) in test [1], 0.569 in test [1] (setting [3]) and 0.213 in test [1] (measured here: PEO4 Z-AUC). The z-score in test [2] (setting [4]) came to 1.41; in test [2] (setting [5]), 1.48; in test [2] (setting [6]) it was 1.15.

As to `OCCCNc1cc(-c2ccnc(Nc3cccc(Cl)c3)n2)ccn1`, the values for the Z-AUC in test [1], in test [1] (setting [3]) and in test [1] (measured here: PEO4 Z-AUC) were -1.99 (inactive), -2.3 and -2.17, respectively. Moreover, the Potency in test [2] (TFE3-RCC UOK109 viability) is 209 nM (active). For the same molecule, the results for the z-score in test [2] (setting [4]), in test [2] (setting [5]) and in test [2] (setting [6]) were -1.57, -0.939 and -2.05, respectively.

As to `N#Cc1c(O)c2c(-c3ccc(-c4ccccc4O)cc3)csc2[nH]c1=O`, the Z-AUC in test [1] was 0.825 (inactive); in test [1] (setting [3]) it was 1.08; in test [1] (measured here: PEO4 Z-AUC), 1.07. The values for the z-score in test [2] (setting [4]), in test [2] (setting [5]) and in test [2] (setting [6]) were 0.657, 0.453 and 0.62, respectively.

For `CC(C)c1cnn2c(NCc3ccccc3)cc(N[C@@H](CO)[C@H](O)CO)nc12`, the Z-AUC was -1.87 (inactive) in test [1], -1.92 in test [1] (setting [3]) and -1.77 in test [1] (measured here: PEO4 Z-AUC). In addition, in test [2] (TFE3-RCC UOK109 viability), the Potency was 372 nM (active). The z-score in test [2] (setting [4]) was -1.04; in test [2] (setting [5]) it was -0.933; in test [2] (setting [6]), -1.84.

For the molecule `CN[C@H]1CCc2cc(OC)c(OC)c(OC)c2-c2ccc(OC)c(=O)cc21`, the Potency in test [1] is 174 nM (active); in test [2] (TFE3-RCC UOK109 viability), 3.72 nM (active). The Z-AUC in test [1] (setting [3]) is -1.41; in test [1] (measured here: PEO4 Z-AUC) it was -1.47. Besides, the z-score was -2.54 in test [2] (setting [4]), -2.9 in test [2] (setting [5]) and -0.848 in test [2] (setting [6]).

As for `Cn1c(CNc2ccc(C(=N)N)cc2)nc2cc(C(=O)N(CCC(=O)O)c3ccccn3)ccc21`, the Z-AUC in test [1] is 3.54 (inactive); in test [1] (setting [3]), 3.55; in test [1] (measured here: PEO4 Z-AUC), 3.92. Also, the z-score was 1.13 in test [2] (setting [4]), 1.05 in test [2] (setting [5]) and 1.25 in test [2] (setting [6]).

`CS(=O)(=O)c1ccc(-c2cnc(N)c(C(=O)Nc3ccccc3)n2)cc1`: the Z-AUC in test [1] was -0.54 (inactive); in test [1] (setting [3]), -0.901; in test [1] (measured here: PEO4 Z-AUC) it was -1.14. The z-score in test [2] (setting [4]) is 0.172; in test [2] (setting [5]), 0.911; in test [2] (setting [6]), 0.761.

The values above are taken from PubChem BioAssay (NCATS).
